# An excerpt weighted towards active compounds, which were near 16% of everything screened.
# miR-21 act: qHTS Assay for Modulators of miRNAs and/orActivators of miR-21 | HeLa miR-21 FLuc reporter, luciferase, 48 h | Potency, µM (doses to about 38.3 µM), without a hit: at the highest dose activity change, positive = activation, most hits filed as activators | 340,000 tested, under 10 active;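 also: % of control where 0% means no effect; miR-21 action dims this reporter so a rising signal means less miR-21 action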
#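 HeLa miR-21-FLuc reporter line, endogenous miR-21; 2000 cells/well in DMEM/10% FBS; compound titration up to ~40uM final, 48 h, 37 degree Celsius; luciferase detection reagent, 15 min lysis, CCD luminescence.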
# TDP1 cell noCPT: qHTS for Inhibitors of human tyrosyl-DNA phosphodiesterase 1 (TDP1): qHTS in cells in absence of CPT; Potency, µM (series often up to 46.2 µM), without a hit: top-dose activity change, negative = growth inhibition, hits mostly inhibitors; AID 686978, 2013; DT40 Tdp1-/- hTDP1 cells, no CPT, ATP luminescence, 48 h; 420,000 tested, 15% active; also: potency is read from the fitted curve at half-maximal effect; % is scaled to controls: 0 for no effect and ±100 for the full control effect; nearly all actives have a fitted effect of over 55% in size
#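 Seeded 400 DT40-hTDP1 cells/well (vehicle DMSO, no 20 nM CPT); pinned compounds; ≥48 hr at 37 °C; CellTiter-Glo luminescence as viability measure.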
# uPA surface inh: qHTS for Inhibitors of Cell Surface uPA Generation; Potency, µM (highest dose often 38.3 µM), without a hit: at the top dose activity change, negative = inhibition, usual class: inhibitors; 330,000 tested, 0.31% active; cell surface uPA generation assay, qHTS; AID 540303, 2011; active = well fitted inhibition curve with a large enough effect; inconclusive = small, poorly fitted or top-dose-only effect; inactive = no such curve, though single readings can be large or run the other way; tested in mouse RAW 264.7 cells; also: potency is read from the fitted curve at half-maximal effect; % is scaled to controls: 0 for no effect and ±100 for the full control effect; nearly all actives have a fitted effect of over 55% in size
# TDP1 cell CPT: qHTS for Inhibitors of human tyrosyl-DNA phosphodiesterase 1 (TDP1): qHTS in cells in presence of CPT | chicken DT40 Tdp1-/-;hTDP1 cells + 20 nM CPT, ATP luminescence, 48 h | Potency, µM (titrated, usually from 46.2 µM), for inactives: top-dose activity change, negative = growth inhibition, actives largely listed as inhibitors | 420,000 tested, 12% active; also: potency is read from the fitted curve at half-maximal effect; % is scaled to controls: 0 for no effect and ±100 for the full control effect; nearly all actives have a fitted effect of over 55% in size
#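 Cell growth measured by CellTiter-Glo luminescence after a minimum 48 h, 37 C compound exposure with 20 nM CPT in Tdp1-knockout DT40 cells stably expressing hTDP1, seeded 400/well; qHTS titration format.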
# TDP1 block: qHTS Assay for Inhibitors of Tyrosyl-DNA Phosphodiesterase (TDP1); Tyrosyl-DNA phosphodiesterase 1 (Homo sapiens), Q9NUW8; recombinant TDP1, AlphaScreen DNA substrate cleavage; Potency, µM (highest dose often 130 µM), without a hit: at the top dose activity change, negative = inhibition, most hits filed as inhibitors; 350,000 tested, 0.28% active; also: potency is read from the fitted curve at half-maximal effect; % is scaled to controls: 0 for no effect and ±100 for the full control effect; nearly all actives have a fitted effect of over 40% in size
# Target sequence (Q9NUW8 whole entry, looked up): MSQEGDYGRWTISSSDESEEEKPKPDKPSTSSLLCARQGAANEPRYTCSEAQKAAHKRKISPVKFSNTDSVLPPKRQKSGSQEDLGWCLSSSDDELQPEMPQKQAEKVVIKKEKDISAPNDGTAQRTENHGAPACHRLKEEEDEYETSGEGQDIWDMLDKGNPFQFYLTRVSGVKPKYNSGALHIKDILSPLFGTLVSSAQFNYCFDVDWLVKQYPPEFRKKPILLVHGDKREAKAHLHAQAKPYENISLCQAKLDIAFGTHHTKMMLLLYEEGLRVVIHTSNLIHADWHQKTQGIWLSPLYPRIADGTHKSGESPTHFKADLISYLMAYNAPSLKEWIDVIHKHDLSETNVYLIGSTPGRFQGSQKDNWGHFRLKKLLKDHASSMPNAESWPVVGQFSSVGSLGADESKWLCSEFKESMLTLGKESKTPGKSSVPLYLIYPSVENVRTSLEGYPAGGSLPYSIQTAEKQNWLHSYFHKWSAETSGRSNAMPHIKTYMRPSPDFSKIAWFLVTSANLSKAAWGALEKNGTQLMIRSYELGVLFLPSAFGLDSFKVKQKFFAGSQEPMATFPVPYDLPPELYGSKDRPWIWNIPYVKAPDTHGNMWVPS
#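 E. coli-derived human Tdp1, 1 nM final. Cpd preinc 15 min RT; substrate 15 nM final, 5 min RT; AS bead mix 10 ug/ml final, 10 min RT. Signal loss = tyrosine-FITC cleavage. No-enzyme wells = max signal.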
# * hit, by the source's call; ? = inconclusive; nt = no result given; ! = a repeat was not active; [ ] = dose if it differs, or a comment. Unless noted, calls follow the shape of the dose curve; as a rule, active = well fitted curve in the direction sought with a large enough effect; inconclusive = small, poorly fitted or top-dose-only effect, or another doubt; inactive = no such curve, though single readings can be large; an effect the other way counts as inactive or inconclusive.
SMILES,miR-21 act,TDP1 cell noCPT,uPA surface inh,TDP1 cell CPT,TDP1 block
CC(C)(C)c1ccc(CC(=O)N2CCC2(C)C(=O)NCc2ccc(Cl)cc2)cc1 (configuration not stated),nt,21µM*,nt,?,nt
O=C(CSc1nnc(-c2ccc(O)cc2)o1)Nc1cccc(O)c1,-25%,-21%,-11%,-12%,14%
CCOc1ccc(S(=O)(=O)Nc2cc(Cl)ccc2OC)c2cccnc12,23%,15µM*,nt,15µM*,2%
O=C(Nc1ccc(-c2cn3ccsc3n2)cc1)C1COc2ccccc2O1 (configuration not stated),23%,?,-1%,21µM*,7%
CC(=O)c1ccc(NC(=O)c2noc3c2CSc2ccccc2-3)cc1,-4%,9.2µM*,nt,15µM*,0%
O=C(CNC(=O)c1sc2ccccc2c1Cl)Nc1ccccc1F,nt,-28%,2%,-14%,-8%
C=C1C=C(C(F)F)n2ncc(C(=O)NCc3ccc(Cl)cc3)c2N1,nt,-28%,nt,-6%,nt
Cn1c(CSCc2ccc(Cl)c(Cl)c2)n[nH]c1=S,1%,23µM*,9%,?,2%
CNc1ncncc1-c1ccc(C(=O)N(C)C)cc1,nt,-1%,nt,-3%,-14%[56.1 µM]
CN(C)P(=O)(Nc1cccc2ccccc12)Nc1cccc2ccccc12,nt,9.2µM*,-2%,8.2µM*,1%
COC(=O)[C@@]12C[C@@H](CC(=O)NCc3ccccc3)C(=O)N(Cc3ccccc3)C1=CCC(C)(C)C2,nt,?,nt,21µM*,nt
O=C1NC(=Nc2ccccc2)S/C1=C/c1cccnc1,-11%,-9%,nt,19%,-10%
Cc1cc(N/N=C/c2ccc([N+](=O)[O-])o2)nc2ccccc12,-16%,18µM*,-7%,18µM*,-2%
COc1ccc(NC(=O)CCc2nc(-c3ccc(C)cc3)no2)c(OC)c1,-3%,18µM*,7%,?,-6%
O=C(O)COCCN1CCN(C(c2ccccc2)c2ccc(Cl)cc2)CC1 (configuration not stated),-1%,15µM*!,-1%,?,8%
COc1ccc(O)c(C(=O)CC(=O)c2ccccc2C)c1,-10%,5.8µM*,-14%,7.3µM*,-3%
COCCN(Cc1cc2cc3c(cc2nc1Cl)OCO3)C(=O)c1ccc(C)cc1,18%,13µM*,?,?,-3%
C=CCNC(=O)N1CCCC(C(=O)c2cccc(Cl)c2)C1 (configuration not stated),1%,?,4%,?,nt
C[C@H]1CN([C@@H](C)CO)C(=O)CCCn2nncc2CO[C@H]1CN(C)C(=O)c1ccncc1,nt,?,nt,0%,nt
O=C(CN1CC(=O)Nc2ccccc21)Nc1ccc(F)c(F)c1,-32%,-11%,-1%,-30%,3%
O=C(CN1CCOCC1)Nc1ncccn1,1%,-16%,7%,9%,0%
CCOC(=O)CC(=O)CSc1nc2c(cc1C#N)CCC2,-33%,21µM*,1%,8.2µM*,1%
COc1cccc(CC(=O)N2CCC(n3nccc3NC(=O)C3CC3)CC2)c1,-10%,0%,-1%,6%,3%
CCOc1ccccc1CNS(=O)(=O)c1ccc(-c2coc(C)n2)cc1,8%,16µM*,nt,16µM*,2%
C[C@@H](NC(=O)c1nc[nH]c1C(=O)NCCCCCNC(=O)OC(C)(C)C)c1ccccc1,nt,?,22%,26µM*,0%
SMILES,miR-21 act,TDP1 cell noCPT,uPA surface inh,TDP1 cell CPT,TDP1 block
COc1ccc(/C=C\C(=O)NC2CC(=O)N(c3ccc(F)cc3)C2)cc1OC (configuration not stated),-1%,-18%,nt,-15%,-3%
CC(C)C[C@H](NC(=O)c1[nH]cnc1C(=O)N[C@H](C)c1ccccc1)C(=O)OCc1ccccc1,3%,16µM*,2%,?,9%
COc1ccc(CN(C)C(=O)c2cccc(NC(=O)CC3SC(N4CCCCC4)=NC3=O)c2)c(OC)c1 (configuration not stated),nt,5.2µM*,-11%,5.2µM*,nt
Nc1c(C(=O)NCc2ccc3c(c2)OCO3)c2nc3ccccc3nc2n1CCCN1CCOCC1,-6%,?,?,23µM*,4%
CC(C)CCn1c(SC(C)C(=O)NC2CC2)nc2ccccc2c1=O (configuration not stated),nt,-15%,-9%,-27%,0%
CCOC(=O)c1ccc(CN(Cc2ccc(F)cc2)S(=O)(=O)c2cc(C(=O)Nc3cccc(C(F)(F)F)c3)ccc2F)cc1,19%,23µM*,nt,13µM*,5%
COC(=O)c1ccc(C2c3c(-c4ccccc4O)n[nH]c3C(=O)N2Cc2ccncc2)cc1 (configuration not stated),3%,?,nt,18µM*,5%
Cc1cccc(NS(=O)(=O)c2ccc3[nH]c4c(c3c2)CCCCCC4)c1,14%,?,nt,18µM*,9%
COc1ccc(NC(=S)NC2CCN(Cc3ccccc3)CC2)cc1OC,-1%,?,1%,-8%,5%
CC(=O)c1ccccc1NC(=O)COC(=O)c1c(C)nn(-c2ccccc2)c1C,nt,15µM*,22%,?,-2%
COc1ccc(OC)c(CCNC(=O)Cn2ncc3c([nH]c4ccccc43)c2=O)c1,-6%,-8%,nt,9%,2%
Cc1cc(=O)oc2cc(OCC(=O)N/N=C/c3ccccc3O)ccc12,-4%,-32%,4%,-5%,8%[0.0935 µM]
CCCCNC(=O)C1CC(=O)N(C2CCCCC2)C1 (configuration not stated),4%,-6%,9%,-19%,9%
Cc1cc(C)c(NC(=O)Cc2ccc(-n3c(C)nc4cccnc43)cc2)c(C)c1,29%,21µM*,nt,18µM*,-6%
CCN1C(=NCc2cccc(Cl)c2)N[C@@H](c2cccc(F)c2)C(C(=O)OC)=C1C,-5%,18µM*,-6%,?,nt
COCCn1c(SCC(=O)NCc2ccc3c(c2)OCO3)nc2ccccc2c1=O,0%,-26%,-8%,-15%,4%
COc1cc(-n2c(C)nc3ncn(-c4ccccc4)c3c2=O)cc(OC)c1OC,nt,-24%,nt,-2%,nt
CN(CC(=O)Nc1ccccc1Br)C(=O)c1cc(Cl)nc2ccccc12,nt,-3%,0%,-23%,1%

# Screens from PubChem.
